# The list is not random: actives were taken first. Their share in the collection is about 1.4%.
# BJeLR viability = BJeLR cell viability loss; BJeLR (HRASV12) viability, CellTiter-Glo ATP luminescence, 48 h; inhibition, % (no concentration beside the values); 0.17% of 300,000 active; AID 1554; in the data active = inhibition above about 50%
# ugtP null kill = kills S. aureus RN4220 lacking UgtP; 0.54% of 330,000 active; S. aureus RN4220 ugtP deletion, OD600 growth, 16 h; growth inhibition, % (no concentration beside the values); AID 1259309; in the data active = growth inhibition above about 68%;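 note: plate controls were untreated wells for no effect and antibiotic for full effect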
# DUSP3 inh = DUSP3 (human) phosphatase inhibition | P51452 | recombinant VHR phosphatase, pNPP absorbance | inhibition, % at 13.3 µM | 0.52% of 290,000 active; in the data active = inhibition above about 50%
# Target sequence (P51452 whole entry, looked up): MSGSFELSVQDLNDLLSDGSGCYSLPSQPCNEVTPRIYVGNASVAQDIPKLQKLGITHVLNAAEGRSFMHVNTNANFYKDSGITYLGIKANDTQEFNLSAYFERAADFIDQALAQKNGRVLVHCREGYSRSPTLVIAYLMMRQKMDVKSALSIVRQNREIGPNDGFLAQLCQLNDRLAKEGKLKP
# 3CLpro inhibitor = SARS-CoV 3CLpro protease inhibition. P0C6X7. recombinant SARS-CoV 3CLpro, quenched FRET peptide cleavage. inhibition, % at 6 µM. 0.14% of 290,000 active. AID 1706; in the data active = inhibition above about 12%
# RN4220 kill = kills Staphylococcus aureus RN4220. 0.33% of 330,000 active. inhibition, % (concentration not given with the values). S. aureus RN4220 growth, OD600, 16 h; in the data active = inhibition above about 85%;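 note: plate controls were untreated cells for no effect and reference antibiotic for full effect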
# PrPC surface inh = inhibitors of human cell surface prion protein PrPC | inhibition, % at 13.8 µM | TR-FRET read-out | AID 720596 | 0.43% of 370,000 active; in the data active = inhibition above about 24%; note: 0% = median of the test wells and 100% = reference compound wells
# An asterisk follows results filed as active; . = not tested or not shown; ! = not active in a repeat.
SMILES,BJeLR viability,ugtP null kill,DUSP3 inh,3CLpro inhibitor,RN4220 kill,PrPC surface inh
Cc1cccc2c1ncc1c(=O)n(-c3ccccc3)[nH]c12,1,9,57*,0,3,0
CC[n+]1ccccc1/C=C1\Sc2ccc(C)cc2N1C,19,100*,16,3,27,4
CN1/C(=C\C=C\C2=[N+](C)c3ccc4ccccc4c3C2(C)C)C(C)(C)c2ccccc21,.,.,19,-5,.,.
Cc1ccc2[nH]cc(C(=O)CCl)c2c1,54*,31,-9,-3,16,2
COc1ccc(-c2cc(-c3ccc(F)cc3)nc(N3CCN(C)CC3)n2)cc1,1,-14,.,1,-4,-7
CCOC(=O)NNC(=O)c1[nH]c2ccc(Br)cc2c1-c1ccccc1,2,-5,55*,2,2,5
CC(=O)Nc1ccc(SCCN2CCC(C)CCC2=O)cc1 (centres undefined),.,3,.,.,10,.
Cc1nnc(SCc2ccc(F)cc2)n1NCC=Cc1ccccc1,.,-5,.,.,5,.
Cc1cccc(NC(=O)C(=O)NNC(=O)c2ccc(C(C)(C)C)cc2)c1,-2,.,52*,1,.,1
FC(F)(F)c1ccccc1C=NN1CCN(Cc2ccccc2)CC1,.,93*,.,.,-3,.
Fc1cccc(CCN2CCNCC2CC2CCCCC2)c1 (centres undefined),.,3,.,.,-1,.
COc1cc(/C=N/NC(=O)CCC(=O)Nc2ccc(C)cc2)ccc1O,-5,.,52*,0,.,7
COc1ccccc1-c1cc(C(F)(F)F)nc(N2CCCC2)n1,-17,86*,19,-1,5,-4
N#CCc1ccc(NC(=O)/C=C/c2ccc([N+](=O)[O-])o2)cc1,101*,100*,5,3,101*,.
CCOc1ccc(CCNC(=O)c2ccc(CS(=O)Cc3cccc(Cl)c3)o2)cc1 (centres undefined),7,96*,-20,-1,-6,0
O=C(CCl)N(c1ccc(Cl)cc1)c1c[nH]c2ccccc12,17,97*,21,5,90*,3
CC(=O)c1c(C)[nH]c(C(=O)N2CCN(c3ncccn3)CC2)c1C,-9,-4,9,1,-4,-3
CCN(CC)S(=O)(=O)c1ccc(NC(=O)COc2c(OC)cccc2OC)cc1,2,3,56*,3,4,-6
Oc1ccc(Cl)c2cccnc12,.,98*,.,.,97*,-3
Cc1ccc(S(=O)(=O)N=C2NC(=O)C(=Cc3cccnc3)S2)cc1,.,7,.,.,12,.
CCCc1cc(=O)oc2c(C)c(OCC(=O)NC3CC(C)(C)NC(C)(C)C3)ccc12,9,7,50*,-5,4,-4
Clc1ccc(COC(Cn2ccnc2)c2ccc(Cl)cc2Cl)cc1 (centres undefined),3,.,-3,1,.,13
O=[N+]([O-])c1ccc(N=Nc2ncc[nH]2)cc1,74*,10,9,-2,19,4
COc1ccc2c(c1)C(=O)N1C3c4cc(Br)ccc4OCC3C(c3ccccc3)[C@]1(C)C(=O)N2 (some centres undefined),.,-27,.,.,-6,.
COC(=O)c1ccc(C=Cc2c(-c3ccc(OC)cc3)oc3ccc(N4CCOCC4)cc23)cc1,.,9,.,.,2,.
COc1ccc(OC)c2c1C(=O)c1ccccc1C2=O,-8,16,5,0,1,-13
COc1ccc(-c2nnc(NC(=O)c3ccc(S(=O)(=O)N4CCCc5ccccc54)cc3)o2)cc1,-6,100*,15,-3,98*,.
Cc1cc(C)c2c(CCl)cc(=O)oc2c1,56*,.,-4,0,.,0
Nc1nc(CN2CCN(c3ccccc3)CC2)nc(N2CCCc3ccccc32)n1,-12,-8,18,2,1,4
CC1=CC(=O)C(C(C)C)=C/C1=N/OS(=O)(=O)c1ccccc1,116*,.,-14,4,.,-4

# Assay outcomes (PubChem BioAssay)
